Test results as given in PubChem BioAssay.
The source made the active and inactive calls.

How the values were obtained:
[1] = target: Albumin (Bos taurus) (UniProt P02769); experiment: compounds binding labelled BSA control protein – biochemical, small-molecule microarray, Alexa647 label, 635/667 nm fluorescence, artefact control for SMM control protein annotation, profiling panel (AID 1118); conditions: BSA-A647 binding, fluorescence 635 nm, higher = more signal;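 note: score merges 667 nm emission intensity and signal-to-noise per printed compound spot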
Sequence of Albumin (Bos taurus) (P02769 whole entry, looked up): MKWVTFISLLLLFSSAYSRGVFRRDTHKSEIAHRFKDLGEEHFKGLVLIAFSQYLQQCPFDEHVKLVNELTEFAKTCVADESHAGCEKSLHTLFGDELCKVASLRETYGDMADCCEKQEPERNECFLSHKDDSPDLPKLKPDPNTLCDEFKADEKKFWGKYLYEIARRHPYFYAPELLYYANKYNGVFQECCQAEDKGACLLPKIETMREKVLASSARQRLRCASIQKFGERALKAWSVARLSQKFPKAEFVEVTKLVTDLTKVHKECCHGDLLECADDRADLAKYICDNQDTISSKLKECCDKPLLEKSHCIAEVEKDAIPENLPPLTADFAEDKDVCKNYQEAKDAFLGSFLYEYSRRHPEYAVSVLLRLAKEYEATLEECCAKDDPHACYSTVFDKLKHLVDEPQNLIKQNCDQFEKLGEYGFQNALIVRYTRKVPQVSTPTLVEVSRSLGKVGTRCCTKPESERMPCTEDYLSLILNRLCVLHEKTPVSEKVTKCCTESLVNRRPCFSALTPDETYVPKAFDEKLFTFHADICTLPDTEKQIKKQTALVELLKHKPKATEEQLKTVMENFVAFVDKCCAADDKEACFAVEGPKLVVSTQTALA

[2] = probe aXIP binding to arrayed compounds – biochemical, NeuroSMM set, 635/667 nm fluorescence, primary screen (AID 1119); conditions: small-molecule microarray, higher = more signal, called active from +8 up or from −8 down;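 note: probe is the protein aXip251-270 applied at 1 µg/mL to compound-printed slides; binding of probe to printed compounds measured as 667 nm fluorescence plus signal to noise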
[3] = probe aNOTCH3 binding on compound microarray – biochemical, small-molecule microarray, 635/667 nm fluorescence, primary screen (AID 1120); conditions: higher = more signal;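 note: probe is a biotin-tagged antibody raised against NOTCH3 rather than NOTCH3 protein; score merges spot fluorescence near 667 nm with spot signal to noise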
[4] = probe aNOTCH2 binding on compound microarray – biochemical, small-molecule microarray, 635/667 nm fluorescence, primary screen (AID 1121); conditions: higher = more signal;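 note: score merges feature fluorescence read at 667 nm with its signal to noise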
[5] = target: Carbonic anhydrase 2 (Homo sapiens) (UniProt P00918); experiment: compounds binding carbonic anhydrase 2 – biochemical, small-molecule microarray, Alexa647-labelled CAII, profiling panel (AID 1122); conditions: CAII-A647 binding fluorescence, higher = more signal
[6] = COS7 lysate on small-molecule microarray, probe aHis, 635 nm (AID 1123); conditions: COS7 cell lysate, fluorescence, higher = more signal;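 note: z-score combines 667nm fluorescence intensity with signal-to-noise per printed compound spot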
[7] = probe aLAP1 signal on lysate-treated microarray – cell lysate, small-molecule microarray, COS7 lysate, primary screen (AID 1124); conditions: probe aLAP1, fluorescence, higher = more signal;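 note: lysate comes from COS7 cells expressing LAP1 and is applied at 0.3 µg/mL; score merges spot fluorescence near 667 nm with signal-to-noise over triplicate slides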
[8] = test system: Sam68 (KHDRBS1); experiment: compounds binding KHDRBS1 protein – biochemical, small-molecule microarray, 635 nm fluorescence, primary screen (AID 1125); conditions: higher = more signal;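 note: score merges 667 nm channel intensity with signal to noise over triplicate slides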
[9] = test system: Chordin-like protein 2 (CHRDL2); experiment: compounds binding chordin-like 2 – biochemical, small-molecule microarray, 635 nm fluorescence, primary screen (AID 1126); conditions: fluorescence 635 nm, higher = more signal;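 note: printed compound slides probed with Chrdl2 protein at 4 µg/mL for 1 h at 4 C; score merges 667 nm emission intensity with signal to noise over three replicate slides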
[10] = target: Concanavalin-A (Canavalia ensiformis) (UniProt P02866); experiment: compounds binding concanavalin A lectin – biochemical, small-molecule microarray, Alexa647 label, 635 nm, artefact control for SMM control protein annotation, primary screen (AID 1127); conditions: ConA-A647 binding fluorescence, higher = more signal;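 note: z combines 667 nm emission intensity with signal-to-noise across three replicate slides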
Sequence of Concanavalin-A (Canavalia ensiformis) (P02866 whole entry, looked up): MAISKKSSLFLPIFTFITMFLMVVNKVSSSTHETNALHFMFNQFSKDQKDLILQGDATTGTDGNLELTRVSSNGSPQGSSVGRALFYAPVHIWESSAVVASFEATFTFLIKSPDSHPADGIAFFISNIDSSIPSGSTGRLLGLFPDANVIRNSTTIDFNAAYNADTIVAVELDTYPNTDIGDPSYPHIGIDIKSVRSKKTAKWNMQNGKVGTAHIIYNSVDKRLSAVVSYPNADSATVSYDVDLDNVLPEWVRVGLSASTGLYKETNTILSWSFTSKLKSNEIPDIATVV

[11] = compounds binding Alexa647 anti-His antibody – biochemical, small-molecule microarray, 635 nm fluorescence, artefact control for SMM control protein annotation, primary screen (AID 1128); conditions: higher = more signal;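 note: score merges feature fluorescence with signal-to-noise for each printed compound spot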
[12] = test system: Human papillomavirus type 1a E7 protein (residues 1-88); experiment: HPV1a E7 small-molecule binders, primary screen, biochemical, small-molecule microarray, residues 1-88, 635 nm (AID 1129); conditions: small-molecule microarray binding, fluorescence 635 nm; higher = more signal
[13] = target: Focal adhesion kinase 1 (Homo sapiens) (UniProt Q05397); experiment: PTK2 protein binding on printed compound slides – biochemical, small-molecule microarray, 635/667 nm fluorescence, BSA, DTT, primary screen (AID 1130); conditions: 635 nm fluorescence, higher = more signal;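 note: composite of spot emission at 667 nm and signal to noise over triplicate slides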
Sequence of Focal adhesion kinase 1 (Homo sapiens) (Q05397 whole entry, looked up): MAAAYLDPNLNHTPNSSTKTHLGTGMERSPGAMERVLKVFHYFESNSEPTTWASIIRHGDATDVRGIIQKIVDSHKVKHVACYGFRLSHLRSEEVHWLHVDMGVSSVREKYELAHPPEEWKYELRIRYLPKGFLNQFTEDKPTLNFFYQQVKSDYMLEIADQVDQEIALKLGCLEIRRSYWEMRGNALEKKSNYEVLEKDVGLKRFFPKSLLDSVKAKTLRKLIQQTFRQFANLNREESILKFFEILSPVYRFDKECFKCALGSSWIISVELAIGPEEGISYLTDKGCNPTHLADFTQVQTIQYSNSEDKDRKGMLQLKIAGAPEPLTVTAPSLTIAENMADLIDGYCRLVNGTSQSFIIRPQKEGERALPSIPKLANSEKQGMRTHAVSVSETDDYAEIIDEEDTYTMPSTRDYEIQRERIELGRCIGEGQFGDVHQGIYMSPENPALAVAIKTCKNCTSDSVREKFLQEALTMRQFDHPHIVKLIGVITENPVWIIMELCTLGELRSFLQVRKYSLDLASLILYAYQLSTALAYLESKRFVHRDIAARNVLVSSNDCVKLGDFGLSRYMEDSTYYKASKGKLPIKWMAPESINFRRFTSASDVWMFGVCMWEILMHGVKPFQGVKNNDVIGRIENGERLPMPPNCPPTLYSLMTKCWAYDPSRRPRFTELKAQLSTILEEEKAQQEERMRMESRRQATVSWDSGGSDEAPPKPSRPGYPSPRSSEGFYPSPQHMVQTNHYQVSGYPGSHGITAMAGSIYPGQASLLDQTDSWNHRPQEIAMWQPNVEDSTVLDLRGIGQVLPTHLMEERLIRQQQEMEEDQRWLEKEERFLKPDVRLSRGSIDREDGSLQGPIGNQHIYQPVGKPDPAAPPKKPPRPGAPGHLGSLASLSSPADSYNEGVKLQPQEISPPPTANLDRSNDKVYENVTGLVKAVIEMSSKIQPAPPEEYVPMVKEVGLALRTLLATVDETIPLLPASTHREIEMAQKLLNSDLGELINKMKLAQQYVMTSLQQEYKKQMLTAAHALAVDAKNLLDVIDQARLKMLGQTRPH

[14] = test system: Fibrinogen (Alexa647-labelled); experiment: Alexa647-fibrinogen binding to printed small molecules – biochemical, small-molecule microarray, 635/667 nm fluorescence, artefact control for SMM control-protein annotation, profiling panel (AID 1131); conditions: fibrinogen-A647 binding fluorescence, higher = more signal;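 note: z-score merges 667 nm fluorescence with per-spot signal-to-noise over triplicate slides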
[15] = target: Follistatin (Homo sapiens) (UniProt P19883); experiment: FST protein binding to printed compounds – biochemical, small-molecule microarray, 635/667 nm fluorescence, primary screen (AID 1132); conditions: 635 nm fluorescence, higher = more signal
Sequence of Follistatin (Homo sapiens) (P19883 whole entry, looked up): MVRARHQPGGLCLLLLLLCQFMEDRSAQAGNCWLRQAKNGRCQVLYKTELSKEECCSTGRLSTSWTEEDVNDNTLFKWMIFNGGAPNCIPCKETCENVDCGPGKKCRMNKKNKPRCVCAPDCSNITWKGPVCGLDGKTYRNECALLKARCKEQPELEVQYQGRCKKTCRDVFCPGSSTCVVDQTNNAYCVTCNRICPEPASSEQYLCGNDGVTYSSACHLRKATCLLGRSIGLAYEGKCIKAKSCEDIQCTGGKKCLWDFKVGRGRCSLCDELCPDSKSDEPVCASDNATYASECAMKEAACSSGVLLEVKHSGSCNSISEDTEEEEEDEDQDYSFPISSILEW

[16] = target: Fibroblast growth factor 2 (Homo sapiens) (UniProt P09038); experiment: basic fibroblast growth factor binding to printed compounds – biochemical, small-molecule microarray, 635/667 nm fluorescence, primary screen (AID 1133); conditions: FGF2, fluorescence 635/667, higher = more signal
Sequence of Fibroblast growth factor 2 (Homo sapiens) (P09038 whole entry, looked up): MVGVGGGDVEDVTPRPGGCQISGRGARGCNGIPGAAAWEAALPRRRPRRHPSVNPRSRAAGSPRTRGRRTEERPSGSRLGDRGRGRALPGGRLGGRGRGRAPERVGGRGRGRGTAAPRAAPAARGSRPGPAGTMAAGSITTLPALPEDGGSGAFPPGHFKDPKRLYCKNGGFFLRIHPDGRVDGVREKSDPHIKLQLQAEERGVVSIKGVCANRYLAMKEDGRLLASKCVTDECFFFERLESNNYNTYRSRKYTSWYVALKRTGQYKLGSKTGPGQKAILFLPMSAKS

[17] = JC-1 mitochondrial potential readout, lung cancer cells – cell-based, A549, JC-1 fluorescence, basal, 24 h, 100 nL, profiling panel (AID 1138); conditions: higher = more signal;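 note: A549 lung adenocarcinoma cells under basal conditions with no added stimulus; test concentration not given here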
[18] = test system: Lefty1; experiment: Lefty1 protein binding to printed compounds – biochemical, small-molecule microarray, 635/667 nm fluorescence, primary screen (AID 1139); conditions: fluorescence 635/667, higher = more signal
[19] = test system: wheat germ agglutinin (Triticum aestivum), Alexa647-labelled; experiment: Alexa647-WGA lectin binding to printed small molecules – biochemical, small-molecule microarray, 635/667 nm fluorescence, artefact control for SMM control-protein annotation, profiling panel (AID 1140); conditions: WGA-A647 binding, 635 nm fluorescence, higher = more signal;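 note: score merges 667 nm feature emission with signal to noise over triplicate slides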
[20] = target: Luciferin 4-monooxygenase (Photinus pyralis) (UniProt P08659); experiment: inhibition of purified Photinus pyralis luciferase – biochemical, luminescence, purified enzyme, 2006 set, primary screen (AID 1141); conditions: purified firefly luciferase, SteadyGlo luminescence, 30 min; higher = more signal, called active from +8 up or from −8 down;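 note: cell-free assay with purified firefly luciferase at 100 ng per well in PBS; test concentration not given here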
Sequence of Luciferin 4-monooxygenase (Photinus pyralis) (P08659 whole entry, looked up): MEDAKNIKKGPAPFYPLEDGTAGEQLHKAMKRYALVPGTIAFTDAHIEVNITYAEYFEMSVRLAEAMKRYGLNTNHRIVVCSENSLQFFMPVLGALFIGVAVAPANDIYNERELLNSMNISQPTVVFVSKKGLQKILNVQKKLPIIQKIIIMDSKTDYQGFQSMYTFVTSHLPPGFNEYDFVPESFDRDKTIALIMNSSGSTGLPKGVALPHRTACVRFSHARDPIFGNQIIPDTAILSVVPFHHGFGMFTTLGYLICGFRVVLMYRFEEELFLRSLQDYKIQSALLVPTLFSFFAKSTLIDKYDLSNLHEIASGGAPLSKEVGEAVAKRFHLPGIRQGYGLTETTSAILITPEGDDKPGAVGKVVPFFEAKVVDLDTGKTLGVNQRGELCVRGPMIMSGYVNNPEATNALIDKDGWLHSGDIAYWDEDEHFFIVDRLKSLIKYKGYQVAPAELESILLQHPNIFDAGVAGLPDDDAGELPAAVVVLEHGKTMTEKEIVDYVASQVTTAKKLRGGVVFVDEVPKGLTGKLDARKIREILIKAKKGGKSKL

SMILES | composite z-score [1] | composite Z-score [2] | composite z-score [3] | composite z-score [4] | composite z-score [5] | composite z-score [6] | composite z-score [7] | composite z-score [8] | composite z-score [9] | composite z-score [10] | composite z-score [11] | composite z-score [12] | composite z-score [13] | composite z-score [14] | composite z-score [15] | composite z-score [16] | z-score [17] | composite z-score [18] | composite z-score [19] | z-score [20]
COc1ccc([Si](C)(C)[C@H]2[C@H](CC(=O)N3Cc4ccccc4C[C@H]3CO)O[C@@]3(C(=O)N(C)c4ccccc43)[C@@H]2C)cc1 | 0.656 | 0.673 (inactive) | 0.163 | -0.11 | 0.686 | 1.89 | 0.941 | 1.28 | 1.37 | 1.01 | 1.45 | 1.19 | 0.333 | 0.945 | 1.52 | 1.24 | 0.206 | 1.58 | 0.938 | -0.243 (inactive)
COCCOC(=O)N1C(=O)[C@@]2(c3ccccc31)[C@H](C(=O)N1CCN(c3ncccn3)CC1)[C@H]1C(=O)O[C@H](c3ccccc3)[C@H](c3ccccc3)N1[C@@H]2c1ccccc1OCCO | -0.448 | 0.196 (inactive) | 0.102 | -0.118 | 0.506 | 1.19 | 1.37 | 1.28 | 0.761 | 1.05 | 0.724 | 1.18 | 0.382 | 0.867 | 1.15 | 0.606 | -0.531 | 1.02 | 0.272 | -0.0896 (inactive)
O=C1O[C@H](Cc2ccccc2)[C@@H]2[C@H]3C=CCCC=C3CN2[C@H]1Cc1ccc(O)cc1 | -0.314 | -0.263 (inactive) | 0.0208 | -0.122 | 0.746 | -0.265 | -0.256 | -1.09 | -0.278 | -0.211 | 1.38 | -1.36 | 0.203 | -2.73 | 0.16 | -0.579 | -0.653 | 0.262 | 0.778 | -0.992 (inactive)
NC(=O)NCC#Cc1ccc2c(c1)[C@]1(C(=O)N2)[C@H](c2ccc(OCCO)cc2)N2[C@H](c3ccccc3)[C@H](c3ccccc3)OC(=O)[C@H]2[C@@H]1C(=O)O | 0.544 | 0.196 (inactive) | -0.0918 | -0.132 | 0.256 | 0.157 | -0.23 | -0.761 | -0.736 | 1.04 | 1.21 | -1.59 | -0.333 | 0.755 | -0.044 | -0.498 | -1.15 | -0.601 | 1.22 | -1.6 (inactive)
COCCOC(=O)N1C(=O)[C@@]2(c3cc(C#CCCO)ccc31)[C@H](c1ccc(OCCO)cc1)N1[C@H](c3ccccc3)[C@H](c3ccccc3)OC(=O)[C@H]1[C@@H]2C(=O)N1CCCCCCC1 | -0.226 | 2.1 (inactive) | 1.26 | 0.675 | 0.67 | 2.7 | 1.95 | 1.33 | 1.43 | 1.13 | 0.939 | 1.2 | 0.644 | 0.726 | 1.46 | 1.68 | -0.901 | 1.33 | 1.32 | -0.247 (inactive)
CCOC(=O)C1=CCC(c2cc3ccccc3[nH]2)N(CCN2CC(C(=O)OCC)=CCC2c2cc3ccccc3[nH]2)C1 (stereo not given) | 0.656 | 0.0551 (inactive) | 0.15 | -0.108 | 0.521 | 4.05 | 0.674 | 1.29 | 0.106 | 1.14 | 1.65 | 1.22 | 0.142 | 0.974 | 0.748 | 0.0905 | -1.43 | 0.24 | 1 | 1.77 (inactive)
